# Measurements published in PubChem BioAssay (NCI).
# Compounds without any hit were thinned out: in the full panel of roughly 79,000, 15% have a hit. A number with no mark means an inactive call. Calls of active or inactive are those of the source. Rule as the data show it: active = growth inhibition above about 70%; inactive = the rest.
# Tests used:
# [1] = NCI Yeast Anticancer Drug Screen. Data for the rad50 strain (AID 155);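 also: 0% = growth of vehicle-only cultures of the same strain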; settings: S. cerevisiae rad50 strain growth inhibition; at 50.0 µM; stronger effect = higher value
# Method in brief: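 Relative growth inhibition (compound vs vehicle) was measured in yeast with a defined repair-gene alteration.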
# [2] = NCI Yeast Anticancer Drug Screen. Data for the mec2-1 strain (AID 157); settings: S. cerevisiae mec2-1 strain, at 50.0 µM, stronger effect = higher value
# Method in brief: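 Mutant yeast (mec2-1) grown with compound; growth inhibition relative to vehicle control reported.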
# [3] = NCI Yeast Anticancer Drug Screen. Data for the sgs1 mgt1 strain (AID 161);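 also: 0% = growth of cultures given vehicle only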; settings: S. cerevisiae sgs1 mgt1 strain, at 50.0 µM, stronger effect = higher value
# Method in brief: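 Yeast cells carrying a defined DNA-repair defect were exposed to test compounds. Growth inhibition was measured relative to vehicle-treated controls.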
# [4] = NCI Yeast Anticancer Drug Screen. Data for the cln2 rad14 strain (AID 165);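 also: 0% = growth equal to vehicle treated cultures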; settings: S. cerevisiae cln2 rad14 strain, at 50.0 µM, stronger effect = higher value
# Method in brief: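 Readout is yeast growth inhibition versus vehicle-treated controls, using a strain with cln2 and rad14 alterations exposed to compound.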
# [5] = NCI Yeast Anticancer Drug Screen. Data for the bub3 strain (AID 167); settings: S. cerevisiae bub3 mutant strain, at 50.0 µM, stronger effect = higher value
# Method in brief: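 Screening used yeast with an engineered genetic alteration affecting cell cycle control. Compound-exposed cultures were compared with vehicle cultures, and reduced growth was taken as inhibition.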
# [6] = NCI Yeast Anticancer Drug Screen. Data for the mlh1 rad18 strain (AID 175); settings: S. cerevisiae mlh1 rad18 strain growth inhibition; at 50.0 µM; stronger effect = higher value
# Method in brief: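 Genetically defined yeast (DNA repair-deficient) exposed to compounds; growth inhibition determined relative to vehicle.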
Structure (SMILES),growth inhibition [1],growth inhibition [2],growth inhibition [3],growth inhibition [4],growth inhibition [5],growth inhibition [6]
CC(=O)c1cccc(NC(=O)Nc2cccc(C)n2)c1,-9.55%,32.8%,11.9%,-24.6%,8.55%,12.6%
Cc1ccc2c(=O)[nH]cnc2c1,-10.4%,-23.2%,4.45%,-7.6%,2%,-2.15%
O=C(c1ccc2c(c1)C(=O)OC2=O)c1ccc2c(c1)C(=O)OC2=O,-22.5%,-39.9%,-17.8%,6.1%,-27.8%,-29.7%
CCCCN(CCCC)CC(O)c1cc(Cc2ccccc2)nc2c(Cl)cc(Cl)cc12 (stereo not given),95.3% (active),95.5% (active),96.8% (active),89.8% (active),95% (active),96.2% (active)
O=C=Nc1ccc(Cc2ccc(N=C=O)cc2)cc1 (tested in a mixture with another compound),-6.55%,-1.5%,-12.2%,8.95%,-0.5%,14.3%
CCOC1CSc2ccccc2C(c2ccccc2)=N1 (stereo not given),9.9%,-1.4%,0.25%,10.6%,14.7%,6.75%
COc1ccc(CNc2ccccc2C(=O)O)cc1OC,11.2%,2.8%,-1.95%,31.4%,32.8%,8.65%
CC(=O)C(C)(O)C(OP(=O)(O)O)c1ccccc1 (stereo not given),0.65%,-10.5%,4.6%,-37.4%,-11.1%,3.55%
CCCN1COC(OCCN(CC)CC)C(C)(C)C1 (stereo not given),7.15%,-4.35%,-21.3%,6.7%,7.2%,12.9%
CN(CCNC(=O)NC1CCCCC1)c1ccccc1,3.45%,0.75%,15.9%,2.85%,8.45%,35.4%
OC1COCCC(O)(CNCc2ccccc2)C1O (stereo not given),7.4%,16.6%,-3.95%,8.15%,-6.95%,-9.1%
CCOC(=O)c1cn(C2OC(COC(=O)c3ccccc3)C(OC(=O)c3ccccc3)C2OC(=O)c2ccccc2)c(=O)nc1N (stereo not given),-1.05%,-12.2%,18%,-32%,7.45%,-7.15%
c1ccc(CN2CCCCC2)nc1,-12.9%,-20.7%,-11.1%,10.6%,-10.2%,-10.2%
N#CCc1c(F)c(F)c(F)c(F)c1F,6.8%,5.75%,14.4%,3.2%,10.5%,2.6%
Nn1nc2ccccc2n1,-0.15%,0.2%,-11.1%,1.6%,0.75%,1.45%
BrC12CC3CC(CC(C3)C1)C2,21.8%,13.1%,9.4%,11.1%,9.25%,12.8%
CC(=O)OC(C(=O)Nc1nncs1)c1ccccc1 (stereo not given),7.05%,-22.9%,7.25%,8.05%,11.2%,18.1%
CC(C(=O)O)C(C)C(=O)O (stereo not given),3.3%,4.15%,9.8%,6.45%,5.1%,14.2%
CC(C)(C)NC(=O)Oc1ccc(-c2ccccc2)cc1,4.75%,26.6%,33%,-4.45%,18.2%,32.9%
O=C(Nc1cc(Cl)c(Cl)cc1Cl)OCc1ccc2c(c1)OCO2,-12.1%,-32.3%,-14.4%,6.25%,-25.2%,-14.6%

Structure (SMILES),growth inhibition [1],growth inhibition [2],growth inhibition [3],growth inhibition [4],growth inhibition [5],growth inhibition [6]
COC(=O)C(=O)C(C(=O)C(=O)Nc1cccc(OC)c1)c1nc2ccc(Cl)cc2[nH]c1=O (stereo not given),21.1%,-1.2%,-8.25%,-10.2%,-35.1%,-25.6%
O=C(CN=Cc1ccccc1O)NCc1ccccn1,-10.7%,-5.9%,10.7%,10.1%,-21.9%,21.3%
COC(=O)Cc1onc(-c2ccccc2)c1[N+](=O)[O-],-17.3%,-12.2%,-4.8%,19.9%,28.9%,32%
Cc1nn(C(=O)c2c(-c3ccccc3)noc2C)c(C)c1N=Nc1cc(C(F)(F)F)cc(C(F)(F)F)c1,-6.2%,-8.85%,-2.9%,20.5%,-2.7%,0.6%
CN(C)CCCNc1ccc2ncn3c4ccccc4c(=O)c1c23,-2.15%,6.2%,-3.35%,20.9%,1.5%,22.4%
CCC(C)C1CCCCC1OC(=O)CCl (stereo not given),-5.45%,-14.8%,-16.3%,0.05%,-9.55%,-18.6%
COC12NC(=O)NC(=O)C1(c1ccccc1)CC(C)O2 (stereo not given),-2.7%,-2.15%,6.8%,-7.7%,-24.1%,-6.6%
Clc1ccccc1C(Cl)c1ccccc1 (stereo not given),3.3%,-14.2%,-5.95%,-21.6%,-10.7%,-6.25%
O=S1CCCO1 (stereo not given),-7.55%,-8.6%,-13.8%,-41.2%,11%,0.3%
N=C1N=Nc2nc(C(C(=O)c3ccc(O)cc3O)c3nc4n(c3O)C(=N)N=N4)c(O)n21 (stereo not given),2.35%,-4.3%,7.15%,-24%,-15.3%,-2.4%
COc1ccc2c(c1OC)Oc1c(OC)ccc3c1C(C2)N(C)C[C@@H]3O (stereo not given in full),10.1%,3.25%,-7.6%,-0.6%,26.1%,-5.5%
O=c1cc(-c2ccccc2)c2ccc(O)cc2o1,-11.8%,1.45%,20.4%,3%,2%,-1.2%
O=C(CC(=O)c1ccccc1)Nc1ccc(-c2nc3ccccc3c(=O)[nH]2)cc1,20.1%,10.5%,19.9%,1.9%,19.6%,27.7%
COc1ccc(NC(=O)C(=O)c2c(O)c3ccc(O)cc3oc2=O)c([N+](=O)[O-])c1,14.4%,9.95%,1%,3.95%,-2.85%,-6.1%
O=C(O)c1c2ccccc2nc2ccccc12,-17.6%,-17.9%,-17.9%,-34.5%,15.2%,57%
COC(=O)/C=C/c1cc(OC)c2c(c1)C(C(=O)OC)C(c1ccc(O)c(OC)c1)O2 (stereo not given),-2.75%,7.6%,-38.4%,-17.6%,-23.8%,-8.95%
Nc1cc(Nc2ccc(Cl)[nH]c2=S)nc(N)n1,31.1%,13.8%,11.5%,20.6%,18.4%,15.2%
CCSc1nc(C)c(C)c(=O)[nH]1,14.2%,-10.9%,22.4%,16%,21.8%,12.8%
COC(=O)C(CC12CC3CC(CC(C3)C1)C2)NC(=O)C(N)CC(=O)O (stereo not given),-42.9%,-30.4%,-23.8%,15.9%,14.7%,-24.4%
[O-]/[N+](=C\c1ccc(Cl)cc1)c1ccccc1,-11.2%,-14.1%,-21.1%,-8.85%,-18.9%,-7%
